Measurements published in the supplement of paper PMC6897291.
Structures can show the parent of a compound that is named as a salt.

System: RIVA
Assay: growth inhibition by drug plus 177Lu-lilotomab satetraxetan (1 - RLU/untreated control) (fraction); higher = stronger inhibition
Conditions: 10 nM; time (day): 4; 177Lu-lilotomab satetraxetan 0.5 ug/ml
In short: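 Growth inhibition was calculated from RealTime-Glo RLU against untreated no-drug wells. Values equal 1 − RLU/mean of 48 untreated no-drug wells per plate, read daily from day 3 after 1 h at 37°C. RIVA and U-2932 cells, with or without 18 h pretreatment by a radiolabelled anti-CD37 antibody conjugate (~600 MBq/mg; 0.5 µg/ml RIVA, 1 µg/ml U-2932), were washed and plated at 3,000 cells/well on compound-printed plates at 10/100 nM (RIVA) or 10/1,000 nM (U-2932).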

Compound	growth inhibition by drug plus 177Lu-lilotomab satetraxetan
CNCc1ccc(-c2[nH]c3cc(F)cc4c3c2CCNC4=O)cc1	0.514
O=C(O)c1ccc(-c2c[nH]c3ncc(-c4ccccc4)cc23)cc1C1CCCC1	0.539
CC(=O)c1c(C)c2cnc(Nc3ccc(N4CCNCC4)cn3)nc2n(C2CCCC2)c1=O	0.527
CCN(CC)CCCCNc1ncc2cc(-c3cc(OC)cc(OC)c3)c(NC(=O)NC(C)(C)C)nc2n1	0.564
CCC(C)(C)C(=O)O[C@H]1C[C@@H](C)C=C2C=C[C@H](C)[C@H](CC[C@@H]3C[C@@H](O)CC(=O)O3)[C@H]21 [Simvastatin (Zocor)]	0.554
CC[C@H](Nc1ncnc2[nH]cnc12)c1nc2cccc(F)c2c(=O)n1-c1ccccc1	0.448
CC(C=CC(=O)NO)=CC(C)C(=O)c1ccc(N(C)C)cc1 (stereo unspecified) [Trichostatin A (TSA)]	0.537
COc1ccc2c3n(c(=NC(=O)c4cccnc4)nc2c1OC)CCN3	0.534
NC(=O)c1ccc(-c2nc(-c3ccccn3)c(-c3ccc4c(c3)OCO4)[nH]2)cc1	0.64
CNC(=O)c1cc(Oc2ccc(NC(=O)Nc3ccc(Cl)c(C(F)(F)F)c3)c(F)c2)ccn1 [Regorafenib (BAY 73-4506)]	0.688
Cc1cnc(Nc2ccc(OCCN3CCCC3)cc2)nc1Nc1cccc(S(=O)(=O)NC(C)(C)C)c1	0.437
CCOc1ccc(Nc2nc(-c3c(C)nc4ccccn34)cs2)cc1	0.602
CC(C)C[C@H](NC(=O)[C@H](Cc1ccccc1)NC(=O)c1cnccn1)B(O)O [Bortezomib (Velcade)]	0.969
O=C1CN2Cc3c(ccc(Cl)c3Cl)N=C2N1 [Anagrelide]	0.616
Cc1cc(Nc2cc(N3CCN(C)CC3)nc(/C=C/c3ccccc3)n2)n[nH]1	0.485
CCc1cc(Nc2nccc(-c3c(-c4ccc(OC)c(C(=O)Nc5c(F)cccc5F)c4)nc4ccccn34)n2)c(OC)cc1N1CCC(N2CCN(S(C)(=O)=O)CC2)CC1	0.514
O=C1CN2Cc3c(ccc(Cl)c3Cl)N=C2N1 [Anagrelide hydrochloride]	0.615
O=C(NCCCNc1nc(Nc2cccc(NC(=O)N3CCCC3)c2)ncc1I)c1cccs1	0.787
CCC[C@H](NC(=O)/C(C#N)=C/c1cccc(Br)n1)c1ccccc1	0.596

Compound	growth inhibition by drug plus 177Lu-lilotomab satetraxetan
COc1cc2nc(N3CCCN(C)CC3)nc(NC3CCN(Cc4ccccc4)CC3)c2cc1OC	0.588
C#Cc1cccc(Nc2ncnc3cc(OCCOC)c(OCCOC)cc23)c1 [Erlotinib HCl]	0.534
CN(C)c1ccccc1CN1CCCN(Cc2ccccc2N(C)C)C1c1ccncc1	0.514
COc1cc2c(NC3CCN(C)CC3)nc(N3CCCN(C)CC3)nc2cc1OCCCN(C)C	0.464
COc1ccc(COc2cc3oc(=O)c4cc(C(C)O)ccc4c3cc2OC)cc1 (stereo unspecified) [Palomid 529]	0.478
CO[C@@H](C(=O)N1Cc2[nH]nc(NC(=O)c3ccc(N4CCN(C)CC4)cc3)c2C1)c1ccccc1	0.594
Cn1cc(C2=C(c3ccc(Cl)cc3Cl)C(=O)NC2=O)c2ccccc21	0.533
CCc1ccc(CCOc2ccc(CC3SC(=O)NC3=O)cc2)nc1 (stereo unspecified) [Pioglitazone (Actos)]	0.578
O=C(O)C1(C(=O)O)CCC1.[NH2-].[NH2-].[Pt+2] [Carboplatin]	0.519
CS(=O)(=O)c1ccc(C(=O)Nc2ccc(Cl)c(-c3ccccn3)c2)c(Cl)c1 [Vismodegib (GDC-0449)]	0.647
OCCn1cc(-c2ccc3c(c2)CC/C3=N\O)c(-c2ccncc2)n1	0.569
CC[C@@H]1C(=O)N(C)c2cnc(Nc3ccc(C(=O)NC4CCN(C)CC4)cc3OC)nc2N1C1CCCC1	0.959
CC[C@]1(O)C[C@H]2CN(CCc3c([nH]c4ccccc34)[C@@](C(=O)OC)(c3cc4c(cc3OC)N(C=O)[C@H]3[C@@](O)(C(=O)OC)[C@H](OC(C)=O)[C@]5(CC)C=CCN6CC[C@]43[C@@H]65)C2)C1 [Vincristine]	0.976
CC(C)(C)c1ccc(S(=O)(=O)/C=C/C#N)cc1	0.555
Cc1cn(-c2cc(NC(=O)c3ccc(C)c(Nc4nccc(-c5cccnc5)n4)c3)cc(C(F)(F)F)c2)cn1 [Nilotinib (AMN-107)]	0.516
CC(C)(C#N)c1cc(Cn2cncn2)cc(C(C)(C)C#N)c1 [Anastrozole]	0.583
C=CCn1c(=O)c2cnc(Nc3ccc(N4CCN(C)CC4)cc3)nc2n1-c1cccc(C(C)(C)O)n1	0.527
Cn1cnc(N)c2ncnc1-2 [3-Methyladenine]	0.602
CCc1c2c(nc3ccc(OC(=O)N4CCC(N5CCCCC5)CC4)cc13)-c1cc3c(c(=O)n1C2)COC(=O)[C@]3(O)CC [Irinotecan HCl Trihydrate (Campto)]	0.422

Same assay, conditions: 10 nM; time (day): 5; 177Lu-lilotomab satetraxetan 0.5 ug/ml

Compound	growth inhibition by drug plus 177Lu-lilotomab satetraxetan
CNCc1ccc(-c2[nH]c3cc(F)cc4c3c2CCNC4=O)cc1	0.55
O=C(O)c1ccc(-c2c[nH]c3ncc(-c4ccccc4)cc23)cc1C1CCCC1	0.552
CC(=O)c1c(C)c2cnc(Nc3ccc(N4CCNCC4)cn3)nc2n(C2CCCC2)c1=O	0.548
CCN(CC)CCCCNc1ncc2cc(-c3cc(OC)cc(OC)c3)c(NC(=O)NC(C)(C)C)nc2n1	0.587
CCC(C)(C)C(=O)O[C@H]1C[C@@H](C)C=C2C=C[C@H](C)[C@H](CC[C@@H]3C[C@@H](O)CC(=O)O3)[C@H]21 [Simvastatin (Zocor)]	0.575
CC[C@H](Nc1ncnc2[nH]cnc12)c1nc2cccc(F)c2c(=O)n1-c1ccccc1	0.484
CC(C=CC(=O)NO)=CC(C)C(=O)c1ccc(N(C)C)cc1 (stereo unspecified) [Trichostatin A (TSA)]	0.547
COc1ccc2c3n(c(=NC(=O)c4cccnc4)nc2c1OC)CCN3	0.559
NC(=O)c1ccc(-c2nc(-c3ccccn3)c(-c3ccc4c(c3)OCO4)[nH]2)cc1	0.642
CNC(=O)c1cc(Oc2ccc(NC(=O)Nc3ccc(Cl)c(C(F)(F)F)c3)c(F)c2)ccn1 [Regorafenib (BAY 73-4506)]	0.717
Cc1cnc(Nc2ccc(OCCN3CCCC3)cc2)nc1Nc1cccc(S(=O)(=O)NC(C)(C)C)c1	0.468
CCOc1ccc(Nc2nc(-c3c(C)nc4ccccn34)cs2)cc1	0.61
CC(C)C[C@H](NC(=O)[C@H](Cc1ccccc1)NC(=O)c1cnccn1)B(O)O [Bortezomib (Velcade)]	0.976
O=C1CN2Cc3c(ccc(Cl)c3Cl)N=C2N1 [Anagrelide]	0.633
Cc1cc(Nc2cc(N3CCN(C)CC3)nc(/C=C/c3ccccc3)n2)n[nH]1	0.509
CCc1cc(Nc2nccc(-c3c(-c4ccc(OC)c(C(=O)Nc5c(F)cccc5F)c4)nc4ccccn34)n2)c(OC)cc1N1CCC(N2CCN(S(C)(=O)=O)CC2)CC1	0.532
O=C1CN2Cc3c(ccc(Cl)c3Cl)N=C2N1 [Anagrelide hydrochloride]	0.628
O=C(NCCCNc1nc(Nc2cccc(NC(=O)N3CCCC3)c2)ncc1I)c1cccs1	0.812
CCC[C@H](NC(=O)/C(C#N)=C/c1cccc(Br)n1)c1ccccc1	0.601

Compound	growth inhibition by drug plus 177Lu-lilotomab satetraxetan
COc1cc2nc(N3CCCN(C)CC3)nc(NC3CCN(Cc4ccccc4)CC3)c2cc1OC	0.618
C#Cc1cccc(Nc2ncnc3cc(OCCOC)c(OCCOC)cc23)c1 [Erlotinib HCl]	0.536
CN(C)c1ccccc1CN1CCCN(Cc2ccccc2N(C)C)C1c1ccncc1	0.537
COc1cc2c(NC3CCN(C)CC3)nc(N3CCCN(C)CC3)nc2cc1OCCCN(C)C	0.475
COc1ccc(COc2cc3oc(=O)c4cc(C(C)O)ccc4c3cc2OC)cc1 (stereo unspecified) [Palomid 529]	0.494
CO[C@@H](C(=O)N1Cc2[nH]nc(NC(=O)c3ccc(N4CCN(C)CC4)cc3)c2C1)c1ccccc1	0.603
Cn1cc(C2=C(c3ccc(Cl)cc3Cl)C(=O)NC2=O)c2ccccc21	0.546
CCc1ccc(CCOc2ccc(CC3SC(=O)NC3=O)cc2)nc1 (stereo unspecified) [Pioglitazone (Actos)]	0.604
O=C(O)C1(C(=O)O)CCC1.[NH2-].[NH2-].[Pt+2] [Carboplatin]	0.538
CS(=O)(=O)c1ccc(C(=O)Nc2ccc(Cl)c(-c3ccccn3)c2)c(Cl)c1 [Vismodegib (GDC-0449)]	0.682
OCCn1cc(-c2ccc3c(c2)CC/C3=N\O)c(-c2ccncc2)n1	0.578
CC[C@@H]1C(=O)N(C)c2cnc(Nc3ccc(C(=O)NC4CCN(C)CC4)cc3OC)nc2N1C1CCCC1	0.97
CC[C@]1(O)C[C@H]2CN(CCc3c([nH]c4ccccc34)[C@@](C(=O)OC)(c3cc4c(cc3OC)N(C=O)[C@H]3[C@@](O)(C(=O)OC)[C@H](OC(C)=O)[C@]5(CC)C=CCN6CC[C@]43[C@@H]65)C2)C1 [Vincristine]	0.983
CC(C)(C)c1ccc(S(=O)(=O)/C=C/C#N)cc1	0.567
Cc1cn(-c2cc(NC(=O)c3ccc(C)c(Nc4nccc(-c5cccnc5)n4)c3)cc(C(F)(F)F)c2)cn1 [Nilotinib (AMN-107)]	0.522
CC(C)(C#N)c1cc(Cn2cncn2)cc(C(C)(C)C#N)c1 [Anastrozole]	0.593
C=CCn1c(=O)c2cnc(Nc3ccc(N4CCN(C)CC4)cc3)nc2n1-c1cccc(C(C)(C)O)n1	0.532
Cn1cnc(N)c2ncnc1-2 [3-Methyladenine]	0.615
CCc1c2c(nc3ccc(OC(=O)N4CCC(N5CCCCC5)CC4)cc13)-c1cc3c(c(=O)n1C2)COC(=O)[C@]3(O)CC [Irinotecan HCl Trihydrate (Campto)]	0.475
